Experimental data published in PMC4336329 (PLoS ONE, 2015).
The campaign covered roughly 310,000 compounds. About 14,000 (4.5%) showed an effect of 50% or more. The effect is printed as a negative number. The sample as a whole holds a higher share of strong results than the screen did.

Biological target: human ether-à-go-go-related gene (hERG) potassium channel (human, UniProt Q12809)
Assay: primary screen, population patch clamp on CHO cells stably expressing hERG; higher = less effect of the substance
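Further: peak tail current of the secondary pulse compared with the same well before compound.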

Chain of human ether-à-go-go-related gene (hERG) potassium channel (Q12809 whole entry, looked up): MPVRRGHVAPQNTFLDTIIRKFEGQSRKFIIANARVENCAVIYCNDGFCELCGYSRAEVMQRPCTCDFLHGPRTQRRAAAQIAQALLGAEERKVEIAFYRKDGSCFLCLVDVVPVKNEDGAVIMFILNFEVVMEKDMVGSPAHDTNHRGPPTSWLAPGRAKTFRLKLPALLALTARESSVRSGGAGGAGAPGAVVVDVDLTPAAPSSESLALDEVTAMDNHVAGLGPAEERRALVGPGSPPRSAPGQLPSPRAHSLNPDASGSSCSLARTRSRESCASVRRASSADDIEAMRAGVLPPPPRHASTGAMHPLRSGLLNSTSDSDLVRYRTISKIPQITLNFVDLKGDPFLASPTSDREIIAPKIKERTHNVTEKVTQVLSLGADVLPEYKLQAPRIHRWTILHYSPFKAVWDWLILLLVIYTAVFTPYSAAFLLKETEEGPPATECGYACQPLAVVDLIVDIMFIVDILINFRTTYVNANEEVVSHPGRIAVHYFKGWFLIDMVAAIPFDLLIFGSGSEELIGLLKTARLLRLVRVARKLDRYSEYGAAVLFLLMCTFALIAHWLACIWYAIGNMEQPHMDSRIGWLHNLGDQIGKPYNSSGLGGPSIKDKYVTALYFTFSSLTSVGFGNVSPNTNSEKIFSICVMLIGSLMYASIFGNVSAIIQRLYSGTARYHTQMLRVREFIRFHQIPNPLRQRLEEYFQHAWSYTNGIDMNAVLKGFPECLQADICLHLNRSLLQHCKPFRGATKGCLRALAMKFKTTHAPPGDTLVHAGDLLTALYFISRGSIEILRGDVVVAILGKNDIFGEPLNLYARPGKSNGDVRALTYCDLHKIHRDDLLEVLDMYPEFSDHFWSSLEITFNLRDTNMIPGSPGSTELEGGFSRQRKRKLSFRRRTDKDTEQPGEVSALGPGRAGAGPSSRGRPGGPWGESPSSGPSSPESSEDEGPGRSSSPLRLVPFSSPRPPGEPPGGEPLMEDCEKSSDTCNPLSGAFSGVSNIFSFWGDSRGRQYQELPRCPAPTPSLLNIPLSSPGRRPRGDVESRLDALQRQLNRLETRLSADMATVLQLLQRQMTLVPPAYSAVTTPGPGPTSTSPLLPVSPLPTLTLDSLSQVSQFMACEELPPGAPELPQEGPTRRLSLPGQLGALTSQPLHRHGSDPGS

Compound | hERG current change (%, negative = inhibition) at 10uM
O=C(O)c1ccc(NCc2cccnc2)c([N+](=O)[O-])c1 | 30%
Cl.c1ccc(CN(CC2=NCCN2)c2ccccc2)cc1 | -29.7%
CSc1ccccc1OCc1cc(C(=O)NCCCc2ccccc2)no1 | 12.9%
COc1ccc(NC(=O)c2ccc(Br)c(S(=O)(=O)N3CCOCC3)c2)cc1 | 1.53%
COc1ccc(CCNC(=O)CSc2nnc3c(n2)[nH]c2ccc(F)cc23)cc1OC | 12.8%
CN(C)C(/C=C/Nc1cccc([N+](=O)[O-])c1)=C(C#N)C#N | -11.1%
COc1ccc(CCNC(=O)C2CC(c3cccc([N+](=O)[O-])c3)=NO2)cc1 (stereo not shown) | -21.8%
COCCN(C/C=C/c1ccccc1)C/C=C/c1ccccc1 | -69.4%
COc1cc(C(=O)NC2CCN(Cc3ccccc3)CC2)cc(Cl)c1OC(C)C | -61.2%
O=S(=O)(Nc1ccc2c(c1)OCO2)c1ccc(Br)s1 | -18.1%
O=C(CCCc1ccccc1)NCCS(=O)(=O)N1CCN(c2ccc(F)cc2)CC1 | -39.3%
CCCOC(=O)c1ccc(Nc2nc(C)cc(=O)[nH]2)cc1 | 3.46%
O=C(NCCCN1CCOCC1)c1cccc(S(=O)(=O)N2CCc3ccccc3C2)c1 | -17%
COCCNC(=S)N1CCC(c2nc(-c3ccc(N(C)C)cc3)no2)CC1 | -12.9%
CCCC#CCN1CCN(C23CC4CC(CC(C4)C2)C3)CC1 | -16.1%
Cn1nc(C(=O)N2CCN(c3ccccc3F)CC2)c2c1-c1ccccc1S(=O)(=O)C2 | -21.2%
Cc1ccc(C(=O)N2CCCC(C(=O)c3ccc(Oc4ccccc4)cc3)C2)cn1 (stereo not shown) | -41%
CC(NCc1ccc(OCC(N)=O)cc1)C12CC3CC(CC(C3)C1)C2.Cl (stereo not shown) | -11.2%
CCC(=O)N(C)CCc1cc2c(c(OC)c1/C=N/Nc1ccc(C(=O)O)cc1)OCO2 | -1.63%
O=C(CCN1C(=O)c2ccccc2C1=O)Nn1cnnc1 | -0.368%
O=C(OC1CCCCC1)c1cc2ccccc2oc1=O | -32.6%
CN1C(CC(=O)Nc2ccc(Br)cc2)c2ccccc2CC1(C)C (stereo not shown) | -38.2%
Cc1ccc2c(c1)cc(CN(Cc1cccnc1)C(=O)c1ccccc1)c1nnnn12 | -78%
COc1cccc(-c2nc(CS(=O)(=O)CC(=O)N3CCN(C)CC3)c(C)o2)c1 | 8.02%
Cc1nc2cc(NC(=O)N3CCC(c4ccccc4)C3)ccc2n1C (stereo not shown) | -52.4%
Cn1c(CCN2CCCCC2)nc2cc(NC(=O)COc3ccc(Cl)cc3)ccc21 | -84.8%
COc1ccc(C(=O)Nc2ccnn2C2CCN(C(=O)c3cccnc3)CC2)cc1 | 12.3%
C=C(C)CN=C1NN=C(c2cc(C)n(-c3ccc(C)cc3)c2C)CS1 | 4.06%

Compound | hERG current change (%, negative = inhibition) at 10uM
Cc1ccc(-c2nnc(N3CCN(C(=O)c4ccco4)CC3)c3ccccc23)cc1 | -75.2%
CCC1(c2ccc(F)cc2)NC(=O)N(CC(=O)N2c3ccccc3CC2C)C1=O (stereo not shown) | -12.9%
O=C(Cc1ccc(S(=O)(=O)N2CCOCC2)s1)N1CCN(c2ccc(C(F)(F)F)cc2[N+](=O)[O-])CC1 | -54.8%
Cc1ccc(S(=O)(=O)NC(=O)C2CCCCC2)cc1 | 14.3%
COc1ccc(-c2cc(=O)oc3cc(OC(C)C(=O)O)ccc23)cc1 (stereo not shown) | 6.26%
CCOc1ccc(C(C(=O)NC(C)(C)C)N(CCOC)C(=O)CCC(=O)Nc2ccccn2)cc1 (stereo not shown) | -5.95%
CC(C)n1c(SCC(=O)Nc2ccccc2N2CCCCC2)nc2c1c(=O)n(C)c(=O)n2C | -36.7%
CCCCNC(=S)NC(=O)c1ccc(Cl)cc1Cl | 22.7%
CCCOc1ccc(N2C(=O)CC(NCc3ccc(S(N)(=O)=O)cc3)C2=O)cc1 (stereo not shown) | 4.38%
O=C(c1cccs1)N1CCC(N2CCN(c3ccccc3)CC2)CC1 | -51.2%
COC(=O)C[C@H]1c2cc(F)ccc2S(=O)(=O)N1c1ccccc1 | 8.82%
Cl.Oc1cccc(Nc2nc(-c3ccccc3Cl)nc3ccccc23)c1 | 7.09%
Cn1c(CCN2CCOCC2)nc2cc(NC(=O)COc3ccc([N+](=O)[O-])cc3)ccc21 | -21.1%
Cc1oc(S(=O)(=O)N2CCOCC2)cc1C(=O)Nc1ccc(F)cc1 | -6.29%
CCN(CC)C(=O)C1CCCN(Cc2ccccc2)C1 (stereo not shown) | 9.57%
COc1ccc(C(=O)N2CCC(n3nccc3NC(=O)C3CC3)CC2)c(OC)c1OC | 24.7%
Cc1ccc(CN(C)C(=O)c2ccc3c(c2)NC(=O)CS3)o1 | -17.2%
FC(F)Oc1ccc(NC(=S)NCc2nc3ccccc3[nH]2)cc1 | -79.2%
OCCNCC(O)Cn1c2ccccc2c2ccccc21 (stereo not shown) | 10.2%
O=C(Nc1ccccc1C(=O)Nc1ccc2c(c1)OCO2)c1cccs1 | 3.6%
CC1CCN(Cc2ccc(NC(=O)C3CCN(c4nnc(-n5cccc5)s4)CC3)cc2)CC1 | 1.05%
COc1ccc(NC(=O)c2cccc(NC(=O)c3ccccc3)c2)cc1 | 2%
O=C(COc1ccc([N+](=O)[O-])cc1)NCCc1nc2ccccc2[nH]1 | -56.7%
COc1ccc(NC(=S)NCCN2CCC(C)CC2)cc1 | -46%
Cc1noc(C)c1CSc1nnc2ccc3ccccc3n12 | -25.1%
Cc1c(C(=O)N2CCN(c3ccc([N+](=O)[O-])cc3)CC2)oc2ccccc12 | -72.8%
CCCCCC(O)(CCN1CCCCC1)c1ccc(OCC)cc1.Cl (stereo not shown) | -77.1%
